IL-1B inflam inh: inhibitors of inflammasome signaling (IL-1 beta secretion). THP-1 LPS/ATP IL-1B secretion, AlphaLISA, 16 h; active compounds read low. activity change, % at 57.5 µM. 360,000 compounds, 4.7% hits; in the data active = activity change below about -50%; inconclusive = mostly about -30% to -49%; also: % is scaled to controls: 0 for no effect and ±100 for the full control effect
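Secreted IL-1B measured by AlphaLISA bead assay after 16 h compound exposure of THP-1 cells; compounds (final up to 57.5 uM) added 1 h before LPS (250 ng/mL) and ATP (1.25 mM) stimulation; lower signal means less secretion.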
Chronic BCR inh: inhibitors of chronic active B-cell receptor signaling. Potency, µM (doses to about 46.1 µM), without a hit: at the top dose activity change, negative = inhibition, hits mostly inhibitors. ABC-DLBCL IkBa-CBG/CBR reporter, luminescence ratio, 4 h. AID 493014. 340,000 compounds, 0.05% hits; active = well fitted inhibition curve with a large enough effect in the signal ratio, with a control signal flat, not every such curve was filed as active; inconclusive = small, poorly fitted or top-dose-only effect, or effect the other way, or a change in a side signal; the % refers to the signal ratio;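 also: potency is read from the fitted curve at half-maximal effect; plate controls were basal doxycycline-induced cells for no effect and cells given 10 µM MG132 for full effect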
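TMD8 ABC-DLBCL cells carrying doxycycline-inducible green luciferase fused to IkappaBalpha plus unfused red luciferase were exposed to compounds (up to 46 uM) for 4 hrs at 37C. Activity came from the overlap-corrected green/red luminescence ratio.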
TDP1 cell CPT: growth inhibition of DT40 Tdp1-/-;hTDP1 cells with camptothecin (screen for TDP1 inhibitors); chicken DT40 Tdp1-/-;hTDP1 cells + 20 nM CPT, ATP luminescence, 48 h; Potency, µM (highest dose often 46.2 µM), without a hit: at the highest dose activity change, negative = growth inhibition, usual class: inhibitors; 420,000 compounds, 12% hits; also: potency is read from the fitted curve at half-maximal effect; % is scaled to controls: 0 for no effect and ±100 for the full control effect; nearly all actives have a fitted effect of over 55% in size
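Chicken DT40 Tdp1-/- cells complemented with human TDP1, 400 cells/well, exposed to compounds plus 20 nM camptothecin for at least 48 h at 37 C; viability read as ATP content by CellTiter-Glo luminescence.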
DT40 TDP1 no CPT: qHTS for Inhibitors of human tyrosyl-DNA phosphodiesterase 1 (TDP1): qHTS in cells in absence of CPT. 420,000 compounds, 15% hits. DT40 Tdp1-/- hTDP1 cells, no CPT, ATP luminescence, 48 h. Potency, µM (titrated, usually from 46.2 µM), inactives show at the top dose activity change, negative = growth inhibition, hits mostly inhibitors; also: potency is read from the fitted curve at half-maximal effect; % is scaled to controls: 0 for no effect and ±100 for the full control effect; nearly all actives have a fitted effect of over 55% in size
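Growth kinetics read by CellTiter-Glo luminescence after ≥48 hr at 37 °C. Cells: DT40 Tdp1-/- stably carrying human TDP1, 400 per well, compound exposure in the absence of CPT (DMSO vehicle).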
MCF10A rerep: induces DNA re-replication in MCF 10a normal breast cells; MCF 10A DNA re-replication, Hoechst nuclear intensity, 48 h; Potency, µM (titrated, usually from 46.1 µM), inactives show at the highest dose activity, positive = re-replication, actives largely listed as activators; 350,000 compounds, 2.9% hits; AID 624296; also: potency is read from the fitted curve at half-maximal effect; % of control where 0% means no effect; nearly all actives have a fitted effect of over 50% in size
SW480 rerep: DNA re-replication induction in SW480 cells; Potency, µM (top dose mostly 46.1 µM), inactives show at the highest dose re-replication activation, usual class: activators; 340,000 compounds, 1.8% hits; AID 624297; SW480 DNA re-replication, Hoechst DNA content imaging, 48 h; also: potency is read from the fitted curve at half-maximal effect; % of control where 0% means no effect; nearly all actives have a fitted effect of over 55% in size
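Image-based read-out: total Hoechst fluorescence of nuclei (405 nm excitation, 500-530 nm emission), with hits raising the fraction of high-intensity nuclei. SW480 colon cells incubated 48 hr with compounds at 37 C.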
An asterisk follows results filed as active; i = inactive; ? = inconclusive; · = no result given; [ ] = remark or other dose. Compounds with a hit are over-represented: about 19% of the library has one in this group of screens. Unless noted, calls follow the shape of the dose curve; as a rule, active = well fitted curve in the direction sought with a large enough effect; inconclusive = small, poorly fitted or top-dose-only effect, or another doubt; inactive = no such curve, though single readings can be large; an effect the other way counts as inactive or inconclusive.

SMILES	IL-1B inflam inh	Chronic BCR inh	TDP1 cell CPT	DT40 TDP1 no CPT	MCF10A rerep	SW480 rerep
CC1CCC(C(C)C)C(OC(=O)Cn2c(-c3ccc(F)cc3)[n+](C)c3ccccc32)C1 (configuration not stated)	-101*	?	2.3µM*	2.3µM*	?	16µM*
O=C(Cn1nnc2sc3c(c2c1=O)CCCC3)Nc1ccc(F)c(Cl)c1	·	·	?	-17%	·	·
CSc1ccccc1OCc1cc(C(=O)N2CCc3sccc3C2)no1	?	1%	?	0%	1%	0%
COc1cc2c(cc1OC)C(CCc1ccccc1)=NCC2	-18	?	?	16µM*	8%	15%
CN(C(=O)c1ccc2c(c1)OCO2)C1(C(=O)NC2CCCCC2)CCCCC1	1	5%	-29%	-15%	0%	18%
Cc1coc2cc3oc(=O)c(CCC(=O)NCCN4CCOCC4)c(C)c3cc12	-8	8%	?	?	5%	0%
O=C(Nc1ncccc1O)C1CCN(S(=O)(=O)c2ccc3ccccc3c2)CC1	2	0%	-7%	-15%	-3%	-6%
Cc1ccc2c(c1)C(=O)C(=O)N2CC(=O)Nc1ccccc1NC(=O)c1ccccn1	39	?	5.2µM*	5.8µM*	13µM*	18µM*
CCCCN1C(=N)N([C@@H](CCC)CN2CCC[C@H]2CN2C(N)=NC[C@@H]2Cc2ccccc2)C[C@H]1[C@H](C)CC	-5	1%	13µM*	12µM*	13%	-14%
Cc1ccc(C(C2=C(O)CC(C)(C)CC2=O)C2C(=O)CC(C)(C)CC2=O)s1 (configuration not stated)	-17	?	-26%	-24%	23µM*	?
Cc1c(C(=O)N(C)C2CCOC2)cnn1-c1ncc2c(n1)-c1ccccc1CCC2 (configuration not stated)	·	·	4%[9.04 µM]	-17%	·	·
Cc1ccc(NC(=O)CCC(=O)NNC(=S)Nc2ccc(F)cc2)c(C)c1	27	7%	-4%	-15%	-21%	-12%
COCCN1CCN(C(=O)C2CCC(=O)N(Cc3cccc(C(F)(F)F)c3)C2)CC1 (configuration not stated)	0	0%	-4%	5%	1%	-11%
O=c1c2c(nc3c(-c4ccc(Cl)cc4)c[nH]n13)CCCC2	46	-10%	3.5µM*	4µM*	2%	19%[9.22 µM]
CN(CCCNC(=O)CSc1cc(=O)n(C)c2cc(Cl)ccc12)Cc1ccccc1	?	?	?	-19%	13%	?
N=c1n(CC(=O)O)c2ccccc2n1Cc1ccccc1Cl	19	-3%	-4%	7%	0%	-3%
CC1(C)Cc2ccccc2-c2nc(NCCCO)[nH]c(=O)c21	11	-24%	0%	-4%	11%	-6%
CCOc1ccc(CNC(=O)C2CCN(C3=NS(=O)(=O)C(c4ccc(C)cc4)=C3CC)CC2)cc1	·	·	18µM*	?	·	·
Cc1nn(-c2ccccc2)c(Cl)c1/C=C1\SC(=S)NC1=O	15	?	?	?	10µM*	21µM*
CCCC(=O)N1c2ccccc2C(N(C(C)=O)c2ccccc2)CC1C (configuration not stated)	30	3%	23µM*	?	13%	-1%
Cc1ccccc1C(=O)N1CCC(C(=O)Nc2ccc(S(=O)(=O)N3C(C)CCCC3C)cc2)CC1 (configuration not stated)	?	·	12µM*	10µM*	19%	-25%
CCOc1ccccc1NC(=O)N1CCc2c(sc3c2CCCC3)C1c1ccccc1 (configuration not stated)	·	·	?	23µM*	·	·
CC(C)CC[n+]1ccccc1/C=C/c1ccc(N(C)C)cc1	-95*	?	0.018µM*	0.026µM*	22%	4.6µM*
Cc1[nH]c2c(Cl)cccc2c1CCNC(=O)C1CCCCC1C(=O)OCC(F)(F)F (configuration not stated)	-80*	5%	14%	-26%	-5%	-1%
CC(C)c1ccc(NC(=S)Nc2ccc(OC(F)(F)F)cc2)cc1	-7	?	18µM*	23µM*	-1%	22%
SMILES	IL-1B inflam inh	Chronic BCR inh	TDP1 cell CPT	DT40 TDP1 no CPT	MCF10A rerep	SW480 rerep
COc1cc(-c2nnc(-c3ccccc3)o2)cc(OC)c1OC	?	?	16µM*	12µM*	23%	-3%
Cc1cc(C(=O)CSc2nnc(NCc3ccccc3)s2)c(C)n1C	6	-7%	10µM*	13µM*	?	?
Cc1cccc(Nc2nc(N)nc(-c3oc4ccccc4c3C)n2)c1	-75*	?	?	26µM*	16µM*	18µM*
O=C(CS(=O)CC(=O)Nc1cccnc1)Nc1ccc(F)cc1 (configuration not stated)	-5	-17%	-3%	-27%	-16%	-4%
COc1ccc(-c2ccc(S(=O)(=O)NCC3CCCO3)cc2)cc1 (configuration not stated)	5	4%	6%	?	-9%	-234%
OC(c1cc(Cl)cc(Cl)c1)c1ncc(-c2cccc(F)c2)[nH]1 (configuration not stated)	?	·	?	16µM*	·	·
O=C(N/N=C/c1cc(Cl)ccc1O)c1ccncc1	217	-1%	5.8µM*	3.3µM*	?	0.65µM*
N#Cc1ccc(NC2c3ccccc3CC2O)cc1 (configuration not stated)	30	·	?	?	3%	-2%
CC1CCCCN1Cc1nc2c(c(=O)n(C)c(=O)n2C)n1Cc1c(F)cccc1Cl (configuration not stated)	-3	15%	7.3µM*	10µM*	0%	-2%
Cc1ccc(Cn2c(SCC(=O)C(C)(C)C)nc3ccsc3c2=O)cc1	·	12%	21µM*	15µM*	·	·
O=[N+]([O-])c1ccc(N/N=C/c2sc(N3CCOCC3)nc2-c2ccccc2)c(S(=O)(=O)Nc2ccc(Cl)cc2)c1	?	6%	1.6µM*	1µM*	?	10µM*
COc1ccccc1C(=O)NC(=O)CSc1nc(C)cs1	13	6%	8%	5%	-2%	-4%
COc1ccc(C)cc1NC(=O)CSc1ccc(-c2ccco2)nn1	i	0%	?	?	-5%	-3%
